Assay results: PubChem BioAssay AID1347413 (National Center for Advancing Translational Sciences (NCATS), 2020)
Unmarked numbers belong to inactive results. The source made the active and inactive calls. Calls come from the whole dose curve; as a rule, active = well fitted curve in the direction sought with a large enough effect; inactive = no such curve, though single readings can be large or run the other way.

assay: qHTS to identify inhibitors of the type 1 interferon - major histocompatibility complex class I in skeletal muscle: tertiary screen by RT-qPCR, retest select compounds; conditions: C25cl48 myoblasts, IFN-beta, HLA-B RT-qPCR, 24 h; series mostly up to 49.8 µM; activity change, negative = inhibition: at the top concentration
Description: Assay Submitter (PI): Travis B. Kinder Ph.D. & James Inglese Ph.D. Assay Development and Screening Technology Laboratory (ADST) National Center for Advancing Translational Sciences (NCATS), Rockville, MD National Institute of Health (NIH), Bethesda, Maryland Idiopathic inflammatory myopathies, collectively referred to as myositis, are a group of rare autoimmune diseases characterized by skeletal muscle inflammation, weakness, and usually accompanied by systemic pathologies of the skin, lungs, or vasculature. Current immunosuppressive therapies and glucocorticoids are often not curative and are accompanied by harsh side effects, especially in children with juvenile myositis. We initiated a drug repurposing and development program to identify more targeted, less toxic therapeutics to treat myositis. Although its cause is not known, muscle from a subset of patients have an abundance of the inflammatory type 1 interferon (IFN) and a down-stream product major histocompatibility complex class I (MHC class I), which are both thought to contribute to damage and weakness. We conducted quantitative high throughput screening (qHTS) on 6,576 compounds (4,679 unique) through a series of cell-based assays to identify those that inhibit the IFN-stimulated expression of MHC class I in muscle precursor cells (myoblasts). The compound identification and evaluation strategy utilized a primary screen with reporter-tagged MHC class I in genome-engineered myoblasts, ATP content counter screen for viability, HLA-ABC immunofluorescence secondary screen, and HLA-B RT-qPCR tertiary screen. To determine if active compounds identified by qHTS in HLA-B HiBit reporter cells, and confirmed by HLA-ABC immunofluorescence, can inhibit the transcription of HLA-B mRNA, compounds were assayed by RT-qPCR. […] Briefly, five compounds identified from primary, counter, and secondary screening as inhibitory with minimal cytotoxicity were dispensed into 384-well plates using acoustic dispensing in a 6-point, 1:7 titration with a high final concentration of 10 uM. Normal immortalized human myoblasts C25cl48 were added to the plate with 4.0 ng/ml human IFN-beta for 24 hours, and cells were harvested and assayed by the Cells-to-Ct kit with TaqMan assays (Thermo Fisher).
PROTOCOL TABLE (as described by Inglese et al., 2007) SEQUENCE No. (e.g., 1, 2, 3, etc.); PARAMETER (e.g., Cells, Incubation, Reagent, etc.); VALUE; DESCRIPTION 0; Compounds; 150 nl; Follow-up compounds dispensed at 150 nl/well with Labcyte Echo 655 acoustic dispenser into one Corning white/clear bottom, high base TC 384-well plates (3765) 1a; Cells; 30 uL; Using a p200 manual pipette, seed 780 cells/well into 1 plate in 30 ul/well of iHSKM growth medium without dexamethasone into columns wells A1-A6. […]

SMILES | Potency | activity change, negative = inhibition
CS[C@H]1SC[C@@H]2C(=O)N(C)[C@H](C(C)C)C(=O)OC[C@H](NC(=O)c3cnc4ccccc4n3)C(=O)N[C@H](C)C(=O)N(C)[C@H]1C(=O)N(C)[C@H](C(C)C)C(=O)OC[C@H](NC(=O)c1cnc3ccccc3n1)C(=O)N[C@H](C)C(=O)N2C | 2.9 nM (active) | 
CC(=O)OCC(=O)[C@@]12OC(C)(C)O[C@@H]1C[C@H]1[C@@H]3C[C@H](F)C4=CC(=O)C=C[C@]4(C)[C@@]3(F)[C@@H](O)C[C@@]12C |  | -17.2%
Cc1ncsc1-c1ccc([C@H](C)NC(=O)[C@@H]2C[C@@H](O)CN2C(=O)[C@@H](NC(=O)COCCCOCCNC(=O)C[C@@H]2N=C(c3ccc(Cl)cc3)c3c(sc(C)c3C)-n3c(C)nnc32)C(C)(C)C)cc1 | 164 nM (active) | 
C[C@]12C=CC(=O)C=C1CC[C@@H]1[C@@H]2[C@@H](O)C[C@@]2(C)[C@H]1CC[C@]2(O)C(=O)CO |  | -12.4%
